Laboratory results from PubChem BioAssay AID1159580 (chemical genetic matrix, 2015).
Among all 5,500 compounds or so, about 2,000 (36%) were called active. Inconclusive results (about 18%) are left out. No stated cut-off is given here; in the data, active means normalized growth mostly below about 0.91 (no sharp cut-off); inconclusive means no clear call, values can overlap the other calls; inactive means mostly above about 0.92. Some of the results follow.

Test: chemical genetic growth profiling, strain panel (AID 1159580);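 further: tested at 20 µM; growth read once vehicle control cultures reached saturation at 30 °C; 1 = growth at the plate median or of vehicle wells; lower values mean less growth of the strain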
Conditions: S. cerevisiae deletion strains, growth OD

Measured: normalized growth

Cc1c(C)c(C)c(C(O)c2ccccc2)c(C)c1C (stereo unspecified)
active: locus YHR030C, strain SLT2, active compounds read low 0.442 | locus YLR113W, strain HOG1, active compounds read low 0.609 | locus YPL256C, strain CLN2, active compounds read low 0.67
inactive: locus YAR019C, strain CDC15, active compounds read low 1 | locus YBL105C, strain PKC1, active compounds read low 1.01 | locus YBR135W, strain CKS1, active compounds read low 1 | locus YBR136W, strain MEC1, active compounds read low 1 | locus YBR160W, strain CDC28, active compounds read low 1.01 | locus YDL017W, strain CDC7, active compounds read low 1.01 | locus YDL028C, strain MPS1, active compounds read low 1 | locus YDL101C, strain DUN1, active compounds read low 0.998 | locus YDL108W, strain KIN28, active compounds read low 1.01 | locus YDL132W, strain cdc53, active compounds read low 0.998 | locus YDL214C, strain PRR2, active compounds read low 0.858 | locus YDR052C, strain DBF4, active compounds read low 0.989 | locus YDR054C, strain cdc34, active compounds read low 0.991 | locus YDR226W, strain ADK1, active compounds read low 0.993 | locus YDR477W, strain SNF1, active compounds read low 0.846 | locus YER123W, strain YCK3, active compounds read low 0.786 | locus YER133W, strain GLC7, active compounds read low 0.843 | locus YFL009W, strain cdc4, active compounds read low 0.994 | locus YFL029C, strain CAK1, active compounds read low 1 | locus YFR003C, strain YPI1, active compounds read low 1 | locus YFR019W, strain FAB1, active compounds read low 0.868 | locus YFR028C, strain CDC14, active compounds read low 0.997 | locus YGR040W, strain KSS1, active compounds read low 0.862 | locus YGR052W, strain FMP48, active compounds read low 0.75 | locus YGR092W, strain DBF2, active compounds read low 0.703 | locus YHR079C, strain IRE1, active compounds read low 0.742 | locus YHR082C, strain KSP1, active compounds read low 0.779 | locus YHR205W, strain SCH9, active compounds read low 0.775 | locus YIL147C, strain SLN1, active compounds read low 1.01 | locus YJL095W, strain BCK1, active compounds read low 0.602 | locus YJL128C, strain PBS2, active compounds read low 0.914 | locus YJL157C, strain FAR1, active compounds read low 0.884 | locus YJR016C, strain ILV3, active compounds read low 1 | locus YJR066W, strain TOR1 (second series), active compounds read low 0.84 | locus YJR066W, strain TOR1, active compounds read low 0.817 | locus YKL048C, strain ELM1, active compounds read low 0.867 | locus YKL067W, strain YNK1, active compounds read low 0.873 | locus YKL101W, strain HSL1, active compounds read low 0.781 | locus YKL193C, strain SDS22, active compounds read low 1 | locus YKL203C, strain TOR2, active compounds read low 0.894 | locus YLR133W, strain CKI1, active compounds read low 0.873 | locus YLR403W, strain SFP1, active compounds read low 0.847 | locus YML070W, strain DAK1, active compounds read low 0.75 | locus YMR001C, strain CDC5, active compounds read low 1 | locus YMR205C, strain PFK2 (second series), active compounds read low 0.849 | locus YMR277W, strain FCP1, active compounds read low 1 | locus YNL006W, strain LST8, active compounds read low 1.01 | locus YNL020C, strain ARK1, active compounds read low 0.852 | locus YNL161W, strain CBK1, active compounds read low 1 | locus YNL183C, strain NPR1, active compounds read low 0.696 | locus YNL207W, strain RIO2, active compounds read low 1 | locus YNL222W, strain SSU72, active compounds read low 0.999 | locus YNL307C, strain MCK1 (second series), active compounds read low 0.785 | locus YOL078W, strain AVO1, active compounds read low 1 | locus YOL136C, strain PFK27, active compounds read low 0.84 | locus YOR061W, strain CKA2, active compounds read low 0.844 | locus YOR119C, strain RIO1, active compounds read low 0.915 | locus YOR231W, strain MKK1, active compounds read low 0.785 | locus YOR329C, strain SCD5, active compounds read low 1 | locus YPL031C, strain PHO85, active compounds read low 0.806 | locus YPL153C, strain RAD53, active compounds read low 0.783 | locus YPL204W, strain HRR25, active compounds read low 0.777 | locus YPL209C, strain IPL1, active compounds read low 1 | locus YPR025C, strain CCL1, active compounds read low 1.01 | locus YPR106W, strain ISR1, active compounds read low 0.977 | locus YPR111W, strain DBF20, active compounds read low 0.967 | strain NNK1, active compounds read low 0.972 | strain TSCII, active compounds read low 1
